Data on 38 molecules can be found in PubChem BioAssay AID493194 (Broad Institute, 2011).

Measured potencies and affinities stand elsewhere. Records with an inconclusive call do not appear. The source made the active and inactive calls.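 How the source made its calls: active means a valid curve of falling signal whose half-effect concentration is at most ten times the top tested dose; inconclusive means flat curve at 30 to 70% inhibition, or poor fit; inactive means signal rise, flat within 30%, or potency beyond limit.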

The target in the assay is Scavenger receptor class B member 1 (Mus musculus) (UniProt Q61009). The assay can be described thus: inhibitors of SR-BI mediated HDL lipid uptake, dose response, ldlA[mSR-BI] cells, fluorescence, cherry pick (AID 493194).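 Further: CHO cells lacking LDL receptor and overexpressing mouse SR-BI; cellular uptake of fluorescently labeled HDL measured as cell fluorescence.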 As to conditions: CHO ldlA[mSR-BI] DiI-HDL uptake fluorescence, 3 h; series mostly up to 35 µM.
Scavenger receptor class B member 1 (Mus musculus), sequence (Q61009 whole entry, looked up): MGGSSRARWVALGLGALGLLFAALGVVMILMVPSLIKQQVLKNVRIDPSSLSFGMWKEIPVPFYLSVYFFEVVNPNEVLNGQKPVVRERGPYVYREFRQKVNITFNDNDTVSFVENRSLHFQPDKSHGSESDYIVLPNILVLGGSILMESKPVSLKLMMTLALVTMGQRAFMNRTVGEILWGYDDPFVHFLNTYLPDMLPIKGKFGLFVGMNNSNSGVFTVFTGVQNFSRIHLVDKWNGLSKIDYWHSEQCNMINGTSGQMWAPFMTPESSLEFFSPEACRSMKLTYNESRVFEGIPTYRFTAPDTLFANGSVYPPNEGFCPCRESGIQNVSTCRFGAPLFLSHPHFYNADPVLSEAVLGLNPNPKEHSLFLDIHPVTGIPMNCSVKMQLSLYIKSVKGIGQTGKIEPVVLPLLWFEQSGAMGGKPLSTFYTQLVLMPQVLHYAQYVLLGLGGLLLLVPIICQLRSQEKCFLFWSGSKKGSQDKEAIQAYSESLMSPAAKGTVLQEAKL
As to `COc1cccc(-c2csc(N3CCN(C(=O)NC45CC6CC(CC(C6)C4)C5)CC3)n2)c1`, the molecule was classed as inactive.

`CCCOC(=O)c1[nH]c2c(c1C)C(=O)CC(c1cc(OC)c(OC)c(OC)c1)C2` (stereo not drawn): the outcome was inactive.

In the case of `C/C=C/COC(=O)c1[nH]c2c(c1C)C(=O)CC(c1ccco1)C2` (stereo not drawn), the molecule was classed as inactive.

Consider `O=C(Nc1cccc(-c2cn3c(n2)SCC3)c1)c1ccc2ccccc2n1`, for which the molecule was classed as inactive.

Take `CC1Cc2ccccc2N1C(=O)Cn1nnc(-c2ccccc2NC(=O)C2CCC2)n1` (stereo not drawn): the molecule was called inactive.

As for `O=C(CN1CCN(CC(=O)Nc2ccc3c(c2)OC2(CCCCC2)O3)CC1)Nc1cccc(F)c1`, the molecule was called inactive.

As for `Cc1cc(N2CCN(C(=O)c3ccco3)CC2)n2ncc(-c3ccccc3)c2n1`, the molecule was called inactive.

On to `CC(=O)c1ccc(-c2ccc(C(=O)Nc3nc(-c4ccccn4)cs3)o2)cc1`, for which the molecule was classed as inactive.

As to `O=C(Nc1ccc(-c2nc3ccccc3o2)c(O)c1)c1cc(-n2cnnc2)ccc1Cl`, the call was inactive.

On to `CC(=O)Nc1nc(-c2ccccc2)nc(-c2ccccc2OC(C)=O)n1`, for which the outcome was inactive.

With `CN(C)c1ccc(/C=C2\Oc3ccc(C#Cc4cccc(N)c4)cc3C2=O)cc1`, the outcome was inactive.

Consider `Cc1ccccc1NC(=O)N(CCc1nc2ccccc2[nH]1)Cc1ccccc1`, for which the result was inactive.

Regarding `COc1ccc2c(c1)-c1c(sn(-c3ccc(OC)c(OC)c3)c1=S)C(C)(C)N2`, the call was inactive.

Take `Cc1ccc(C)c(NC(=O)c2ccc3c(c2)N(Cc2ccc(F)cc2)C(=O)CS3=O)c1` (stereo not drawn): the result was inactive.

Regarding `CCC(C)n1ncn(-c2ccc(N3CCN(c4ccc(OCC5COC(Cn6cncn6)(c6ccc(Cl)cc6Cl)O5)cc4)CC3)cc2)c1=O` (stereo not drawn), the molecule was classed as inactive.

Take `O=C(CN1CCN(c2ncc(C(F)(F)F)cc2Cl)CC1)NCCNc1ncc(C(F)(F)F)cc1Cl`: the call was inactive.

Turning to `Cn1c(-c2ccsc2)c(-c2cccs2)c2cc(-c3ccc4cc[nH]c4c3)ccc21`, the outcome was inactive.

With `O=c1cc(N2CCCCC2)c(-c2ccccc2)nn1Cc1cccc(F)c1`, the result was inactive.

As for `CC1CCCCC1NC(=O)C1CCN(C(=O)c2sccc2-n2cccc2)CC1` (stereo not drawn), the result was inactive.

Consider `COc1ccc(-c2csc(N3CCN(c4cc(C)nc5ccccc45)CC3)n2)cc1OC`, for which the molecule was classed as inactive.

With `O=C1C2C3C=CC(C3)C2C(=O)N1c1cccc(N2C(=O)C3C4C=CC(C4)C3C2=O)n1` (stereo not drawn), the molecule was called inactive.

For `COc1ccc(-c2nnn(CC(=O)N(C3CCCCC3)C(C)C(=O)NC3CCCC3)n2)cc1OC` (stereo not drawn), the molecule was classed as inactive.

In the case of `CCCC(=O)Nc1ccc(Cl)c(NC(=O)c2ccc(Br)o2)c1`, the molecule was called inactive.

`CCCCC(c1nnnn1CC1CCCO1)N1CCN(c2cc(Cl)ccc2C)CC1` (stereo not drawn): the outcome was inactive.

On to `CN(C(=O)COC(=O)CCc1c[nH]c2ccccc12)c1ccccc1`, for which the result was inactive.

In the case of `COc1cc(/C=C/C(=O)Nc2cccc(S(=O)(=O)NC3=NCCCCC3)c2)ccc1OCC#N`, the molecule was classed as inactive.

For `COc1ccccc1CCc1nnc(CCC(=O)N(C)Cc2cccc3cnccc23)o1`, the molecule was called inactive.

In the case of `CC(C)(C)C(=O)Nc1sc2c(c1-c1nc3ccccc3[nH]1)CCCC2`, the molecule was classed as inactive.

In the case of `Cc1ccc(NC(=O)c2cc(S(=O)(=O)N3CCOCC3)c(Br)s2)cc1`, the outcome was inactive.

`O=C(Nc1cccc(NC(=O)c2ccccc2[N+](=O)[O-])c1)c1ccccc1Cl`: the result was inactive.

Regarding `O=C1[C@@H]2Cc3c([nH]c4ccccc34)C(c3cccc([N+](=O)[O-])c3)N2C(=O)CN1CCCO` (stereo partly drawn), the outcome was inactive.

`CCCCN(Cc1ccccc1)c1ncnc2nc[nH]c12`: the molecule was called inactive.

Turning to `c1ccc(CCNc2nc(-c3ccncc3)nc3ccccc23)cc1`, the molecule was called inactive.

In the case of `O=S(=O)(c1ccccc1)c1cnc(-c2ccccc2)nc1N1CCCCC1`, the molecule was classed as inactive.

Turning to `CNc1sc(C(=O)c2cccs2)c(N)c1-c1nc2ccccc2s1`, the outcome was inactive.

Regarding `CCOC(=O)Nc1nc(-c2ccccc2)c(C(=O)c2ccccc2)s1`, the molecule was classed as inactive.

Consider `O=C(Nc1nc(-c2ccccn2)cs1)c1ccc(-c2ccccc2F)o1`, for which the call was inactive.

As for `Clc1ccc(Cn2nnc(-c3ccc(N4CCOCC4)cc3)n2)cc1`, the call was inactive.
